# From PubChem BioAssay (EPA / NIEHS)
# Records with an inconclusive call do not appear. Activity calls are given as the source filed them. How the source made its calls: active means hit-call score of the fitted dose curve at least 0.9, where 1 is the maximum; inconclusive means response in the unintended direction; inactive means score below 0.9.
# What was measured:
# [1] = biological target: Peroxisome proliferator-activated receptor gamma (Homo sapiens) (UniProt P37231); assay: NVS_NR_hPPARg: NovaScreen (NVS) Nuclear Receptor Binding Assay for human Peroxisome Proliferator-activated Receptor gamma (PPARg) (AID 2283370)
# Peroxisome proliferator-activated receptor gamma (Homo sapiens), sequence (P37231 whole entry, looked up): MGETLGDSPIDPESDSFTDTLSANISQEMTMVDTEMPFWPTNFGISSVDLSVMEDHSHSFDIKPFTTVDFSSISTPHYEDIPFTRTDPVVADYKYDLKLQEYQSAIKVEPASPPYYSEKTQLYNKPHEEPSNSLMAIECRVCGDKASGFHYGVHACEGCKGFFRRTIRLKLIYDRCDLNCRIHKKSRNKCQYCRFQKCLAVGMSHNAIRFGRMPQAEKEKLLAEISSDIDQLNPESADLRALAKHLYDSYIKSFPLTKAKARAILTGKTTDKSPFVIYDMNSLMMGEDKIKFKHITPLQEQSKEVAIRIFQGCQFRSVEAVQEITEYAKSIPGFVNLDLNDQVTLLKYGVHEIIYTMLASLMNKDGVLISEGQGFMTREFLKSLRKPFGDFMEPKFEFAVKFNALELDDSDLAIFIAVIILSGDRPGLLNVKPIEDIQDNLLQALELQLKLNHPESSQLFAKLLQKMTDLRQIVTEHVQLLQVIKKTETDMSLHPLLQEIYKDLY
# Summary of the method: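 Cell-free fluorescence polarization binding to human PPARg protein, read 2 h after dosing. Primary screen in duplicate at 25 uM, actives followed in concentration series; loss of signal relative to DMSO scored.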
# [2] = biological target: Nuclear receptor subfamily 1 group I member 2 (Homo sapiens) (UniProt O75469); assay: NVS_NR_hPXR: NovaScreen (NVS) Nuclear Receptor Binding Assay for human Pregnane X Receptor (PXR) (AID 2283365);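 further: a drop in FRET signal versus DMSO baseline means the compound binds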
# Nuclear receptor subfamily 1 group I member 2 (Homo sapiens), sequence (O75469 whole entry, looked up): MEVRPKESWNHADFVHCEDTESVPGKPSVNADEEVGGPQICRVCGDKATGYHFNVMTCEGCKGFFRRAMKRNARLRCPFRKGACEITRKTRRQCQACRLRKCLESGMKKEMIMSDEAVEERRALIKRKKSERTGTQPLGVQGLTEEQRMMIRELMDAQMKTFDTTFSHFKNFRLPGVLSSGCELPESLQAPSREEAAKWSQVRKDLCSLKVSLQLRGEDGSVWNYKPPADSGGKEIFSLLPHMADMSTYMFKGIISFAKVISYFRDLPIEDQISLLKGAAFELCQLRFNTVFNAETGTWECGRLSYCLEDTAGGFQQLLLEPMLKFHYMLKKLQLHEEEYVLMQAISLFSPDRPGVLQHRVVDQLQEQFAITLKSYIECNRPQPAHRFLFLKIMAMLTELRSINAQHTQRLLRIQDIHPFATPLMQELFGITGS
# Summary of the method: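 Cell-free TR-FRET binding assay with extracted human PXR protein, read 2 h after dosing. Primary screen run in duplicate at 25 uM, actives followed in concentration series; loss of signal fitted against DMSO baseline.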
# [3] = biological target: guinea pig Sigma Receptor, Non-selective Binding, SIGMAR1 (gene 100135589) (UniProt Q60492); assay: NVS_OR_gSIGMA_NonSelective: NovaScreen (NVS) Nuclear Receptor Binding Assay for guinea pig Sigma Receptor, Non-selective Binding (AID 2283367)
# guinea pig Sigma Receptor, Non-selective Binding, SIGMAR1 (gene 100135589), sequence (Q60492 whole entry, looked up): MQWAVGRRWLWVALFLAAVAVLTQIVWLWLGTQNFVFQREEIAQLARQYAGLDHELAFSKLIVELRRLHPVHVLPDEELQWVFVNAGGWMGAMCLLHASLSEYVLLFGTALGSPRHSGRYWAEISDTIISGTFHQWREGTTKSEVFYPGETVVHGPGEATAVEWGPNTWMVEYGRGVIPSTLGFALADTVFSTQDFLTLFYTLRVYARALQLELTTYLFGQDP
# Summary of the method: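 Guinea pig brain membranes, cell-free radioligand binding; read 1 h after dosing by filter-based scintillation counting. Loss of signal vs DMSO baseline taken as displacement. Primary screen single concentration 25 uM in duplicate; actives retested in concentration series.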
# [4] = test system: guinea pig Dopamine Transporter (DAT), gene 100714898; assay: NVS_TR_gDAT: NovaScreen (NVS) Transporter Assay for guinea pig Dopamine Transporter (DAT) (AID 2283369);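 further: active compounds lower bound radioligand signal relative to DMSO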
# Summary of the method: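 Guinea pig striatal membranes, cell-free radioligand binding with filter-based scintillation counting, read 2 h after dosing. Loss of signal versus DMSO baseline; single-concentration primary (25 uM) then concentration-response up to 50 uM.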
# [5] = biological target: human Thyroid Receptor Alpha (TRa), THRA (gene 7067) (UniProt P10827); assay: NVS_NR_hTRa_Antagonist: NovaScreen (NVS) Nuclear Receptor Binding Assay for human Thyroid Receptor Alpha Antagonism (TRa) (AID 2283362)
# human Thyroid Receptor Alpha (TRa), THRA (gene 7067), sequence (P10827 whole entry, looked up): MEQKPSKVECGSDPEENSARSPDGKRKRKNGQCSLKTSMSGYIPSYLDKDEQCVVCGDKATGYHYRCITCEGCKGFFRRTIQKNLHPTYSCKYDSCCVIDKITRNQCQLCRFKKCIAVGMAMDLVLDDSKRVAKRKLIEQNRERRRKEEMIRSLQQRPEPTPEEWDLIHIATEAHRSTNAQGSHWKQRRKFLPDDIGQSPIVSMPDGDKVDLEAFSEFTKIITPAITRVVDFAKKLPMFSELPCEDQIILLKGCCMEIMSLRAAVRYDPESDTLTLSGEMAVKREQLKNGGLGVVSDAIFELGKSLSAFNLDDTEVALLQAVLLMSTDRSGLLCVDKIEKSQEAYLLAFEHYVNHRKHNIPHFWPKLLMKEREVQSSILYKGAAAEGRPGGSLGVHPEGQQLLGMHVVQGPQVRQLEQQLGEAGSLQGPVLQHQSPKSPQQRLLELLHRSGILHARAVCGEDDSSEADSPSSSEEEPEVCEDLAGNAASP
# Summary of the method: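 Cell-free AlphaLISA chemiluminescent binding read 1 h after dosing, antagonist mode; signal loss versus DMSO baseline. Primary screen in duplicate at 25 uM, then concentration series for actives.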
# [6] = biological target: Glucocorticoid receptor (Homo sapiens) (UniProt P04150); assay: NVS_NR_hGR: NovaScreen (NVS) Nuclear Receptor Binding Assay for human Glucocorticoid Receptor (GR) (AID 2283363)
# Glucocorticoid receptor (Homo sapiens), sequence (P04150 whole entry, looked up): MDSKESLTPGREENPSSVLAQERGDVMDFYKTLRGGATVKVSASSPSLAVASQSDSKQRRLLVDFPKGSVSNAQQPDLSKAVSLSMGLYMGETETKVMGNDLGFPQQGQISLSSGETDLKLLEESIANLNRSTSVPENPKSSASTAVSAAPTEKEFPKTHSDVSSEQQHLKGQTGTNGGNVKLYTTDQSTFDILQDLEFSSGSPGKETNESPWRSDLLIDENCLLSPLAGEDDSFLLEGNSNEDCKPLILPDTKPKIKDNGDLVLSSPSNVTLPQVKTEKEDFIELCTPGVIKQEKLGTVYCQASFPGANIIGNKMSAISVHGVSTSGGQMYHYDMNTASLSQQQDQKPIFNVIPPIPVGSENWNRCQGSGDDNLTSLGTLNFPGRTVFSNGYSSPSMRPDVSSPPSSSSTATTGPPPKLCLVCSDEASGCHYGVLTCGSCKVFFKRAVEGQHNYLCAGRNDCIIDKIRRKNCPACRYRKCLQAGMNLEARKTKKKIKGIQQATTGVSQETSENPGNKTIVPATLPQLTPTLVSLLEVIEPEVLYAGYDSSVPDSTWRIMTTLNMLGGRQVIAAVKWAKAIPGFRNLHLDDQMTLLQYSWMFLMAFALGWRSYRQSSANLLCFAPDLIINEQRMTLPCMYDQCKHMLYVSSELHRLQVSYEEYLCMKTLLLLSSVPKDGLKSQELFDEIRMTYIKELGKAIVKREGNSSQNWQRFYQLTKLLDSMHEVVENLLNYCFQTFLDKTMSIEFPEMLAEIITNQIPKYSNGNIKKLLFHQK
# Summary of the method: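 Cell-free radioligand binding with extracted receptor protein, read by filter-based scintillation counting 16 hours after dosing. Loss of specific signal versus DMSO baseline was scored. Primary screen ran in duplicate at 25 uM; actives were followed up in concentration series.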
# [7] = biological target: rat Androgen Receptor (AR), Ar (gene 24208) (UniProt P15207); assay: NVS_NR_rAR: NovaScreen (NVS) Nuclear Receptor Binding Assay for rat Androgen Receptor (AR) (AID 2283366)
# rat Androgen Receptor (AR), Ar (gene 24208), sequence (P15207 whole entry, looked up): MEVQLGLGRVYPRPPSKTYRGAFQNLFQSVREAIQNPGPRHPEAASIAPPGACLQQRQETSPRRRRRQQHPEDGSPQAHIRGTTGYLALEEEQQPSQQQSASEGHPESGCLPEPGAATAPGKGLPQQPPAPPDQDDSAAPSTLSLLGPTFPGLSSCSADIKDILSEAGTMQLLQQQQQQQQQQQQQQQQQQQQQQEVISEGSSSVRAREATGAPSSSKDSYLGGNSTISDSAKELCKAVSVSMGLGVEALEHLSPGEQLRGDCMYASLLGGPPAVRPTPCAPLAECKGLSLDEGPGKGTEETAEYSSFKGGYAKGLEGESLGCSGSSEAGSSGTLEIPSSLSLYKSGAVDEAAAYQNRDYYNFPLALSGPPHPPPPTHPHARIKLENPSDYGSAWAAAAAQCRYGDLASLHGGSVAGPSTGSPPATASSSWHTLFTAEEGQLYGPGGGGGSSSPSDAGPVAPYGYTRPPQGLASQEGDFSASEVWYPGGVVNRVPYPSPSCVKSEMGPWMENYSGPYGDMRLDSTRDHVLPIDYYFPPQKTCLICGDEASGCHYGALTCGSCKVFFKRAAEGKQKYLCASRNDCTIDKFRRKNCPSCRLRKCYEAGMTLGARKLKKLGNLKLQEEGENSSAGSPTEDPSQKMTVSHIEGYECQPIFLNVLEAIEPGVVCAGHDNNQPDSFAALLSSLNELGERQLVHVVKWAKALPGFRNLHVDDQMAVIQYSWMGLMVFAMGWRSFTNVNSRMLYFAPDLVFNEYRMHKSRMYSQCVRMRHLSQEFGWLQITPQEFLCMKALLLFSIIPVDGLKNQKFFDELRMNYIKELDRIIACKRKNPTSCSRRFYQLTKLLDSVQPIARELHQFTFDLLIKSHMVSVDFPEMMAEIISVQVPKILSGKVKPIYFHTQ
# Summary of the method: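 Cell-free radioligand binding on extracts of prostate from testosterone-pretreated rats, read by filter-based scintillation counting 18 h after dosing. Loss of bound signal fitted positively versus DMSO; primary screen in duplicate at 25 uM, actives followed up in concentration series.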
# [8] = biological target: human Adenosine Transporter (Adot), SLC29A1 (gene 2030) (UniProt Q99808); assay: NVS_TR_hAdoT: NovaScreen (NVS) Transporter Assay for human Adenosine Transporter (Adot) (AID 2283368)
# human Adenosine Transporter (Adot), SLC29A1 (gene 2030), sequence (Q99808 whole entry, looked up): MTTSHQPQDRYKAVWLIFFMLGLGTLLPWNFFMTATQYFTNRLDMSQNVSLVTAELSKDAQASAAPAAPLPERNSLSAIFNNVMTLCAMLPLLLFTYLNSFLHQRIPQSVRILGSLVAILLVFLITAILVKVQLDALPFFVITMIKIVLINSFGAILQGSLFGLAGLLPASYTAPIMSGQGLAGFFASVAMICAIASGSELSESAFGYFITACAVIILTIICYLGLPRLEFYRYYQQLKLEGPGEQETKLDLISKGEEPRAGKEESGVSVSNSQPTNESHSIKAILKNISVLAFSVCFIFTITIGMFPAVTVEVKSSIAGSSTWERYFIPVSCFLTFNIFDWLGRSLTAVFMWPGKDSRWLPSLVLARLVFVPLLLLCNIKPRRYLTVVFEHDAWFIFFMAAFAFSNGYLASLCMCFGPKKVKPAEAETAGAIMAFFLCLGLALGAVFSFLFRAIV
# Summary of the method: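 U937-derived membranes, cell-free radioligand binding, filter scintillation 1 h after dosing. 25 uM duplicate screen; hits (e.g. 30% inhibition) run in concentration-response up to 50 uM; loss of signal versus DMSO.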
# [9] = biological target: human Serotonin Transporter (SERT), SLC6A4 (gene 6532) (UniProt P31645); assay: NVS_TR_hSERT: NovaScreen (NVS) Transporter Assay for human Serotonin Transporter (SERT) (AID 2283372)
# human Serotonin Transporter (SERT), SLC6A4 (gene 6532), sequence (P31645 whole entry, looked up): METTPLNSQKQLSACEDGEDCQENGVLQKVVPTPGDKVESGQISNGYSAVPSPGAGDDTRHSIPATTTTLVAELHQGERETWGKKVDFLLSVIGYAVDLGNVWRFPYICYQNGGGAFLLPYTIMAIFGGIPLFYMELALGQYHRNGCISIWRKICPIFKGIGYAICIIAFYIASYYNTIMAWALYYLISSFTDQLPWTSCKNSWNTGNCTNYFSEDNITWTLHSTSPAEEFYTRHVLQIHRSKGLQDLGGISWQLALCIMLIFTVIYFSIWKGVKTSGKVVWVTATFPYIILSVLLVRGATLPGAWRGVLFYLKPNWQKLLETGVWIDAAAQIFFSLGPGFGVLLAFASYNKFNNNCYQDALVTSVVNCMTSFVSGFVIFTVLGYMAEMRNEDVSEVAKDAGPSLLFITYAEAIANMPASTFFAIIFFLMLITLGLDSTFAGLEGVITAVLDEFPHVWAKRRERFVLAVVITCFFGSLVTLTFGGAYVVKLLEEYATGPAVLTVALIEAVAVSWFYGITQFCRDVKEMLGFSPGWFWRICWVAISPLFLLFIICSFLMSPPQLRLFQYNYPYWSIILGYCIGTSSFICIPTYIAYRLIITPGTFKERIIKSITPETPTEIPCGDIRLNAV
# Summary of the method: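 Radioligand binding to native SERT in human platelet membranes, read by filter-based scintillation counting 1 h after dosing. Primary screen in duplicate at 25 uM; actives followed up in concentration series; loss of signal versus DMSO baseline.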
# [10] = test system: rat Norepinephrine Transporter (NET), gene 83511; assay: NVS_TR_rNET: NovaScreen (NVS) Transporter Assay for rat Norepinephrine Transporter (NET) (AID 2283373)
# Procedure: NVS_TR_rNET is a biochemical, single-readout assay that uses extracted gene-proteins from Rat forebrain membranes in a tissue-based cell-free assay. Measurements were taken 1 hour after chemical dosing in a 48-well plate.NVS_TR_rNET is one of one assay component(s) measured or calculated from the NVS_TR_rNET assay. It is designed to make measurements of radioligand binding, a form of binding reporter, as detected with scintillation counting signals by Filter-based radiodetection technology.Data from the assay component NVS_TR_rNET was analyzed into 1 assay endpoint. This assay endpoint, NVS_TR_rNET, was analyzed in the positive analysis fitting direction relative to DMSO as the negative control and baseline of activity. Using a type of binding reporter, loss-of-signal activity can be used to understand changes in the binding as they relate to the gene Slc6a2. Furthermore, this assay endpoint can be referred to as a primary readout, because the performed assay has only produced 1 assay endpoint. To generalize the intended target to other relatable targets, this assay endpoint is annotated to the transporter intended target family, where the subfamily is neurotransmitter transporter.
# Binding assays used specific radioligands (tritiated, iodinated) with non-radioactive competitive displacement ligands in agonist or antagonist protocols (as indicated) and various reference compounds and inhibitors to titrate specific binding to receptors and transporters. Most enzyme assays (CYPs, kinases, phosphatases, proteases, HDACs) used recombinant protein and specific substrates (fluorescence mostly, some colorimetric and radioactive) and inhibitors, followed by a biochemical separation of substrate and product. All assays for the biochemical HTS were initially run in duplicate at a single concentration (10 uM for CYP450 assays and 25 uM for all others). […] Each assay was run with positive and negative controls, and concurrent controls on every plate. […]
compound,measurement,setting,value
Cc1cccc(O)c1C,outcome,[1],inactive
Cc1nc(-c2ccccn2)ncc1C(=O)Nn1cc(C)c2cc(F)ccc21,outcome,[2],inactive
CCN(CC)C(=S)SSC(=S)N(CC)CC,AC50,[2],0.7 µM (active)
same,AC50,[3],25 µM (active)
same,outcome,[4],inactive
CCCCCCCC/C=C\CCCCCCCC(=O)OC[C@@H](O)[C@H]1OC[C@H](O)[C@H]1O,outcome,[2],inactive
CC(C)C(=O)Nc1ccc([N+](=O)[O-])c(C(F)(F)F)c1,outcome,[5],inactive
same,outcome,[3],inactive
C=CCc1cc(S(=O)(=O)c2ccc(O)c(CC=C)c2)ccc1O,AC50,[6],4.59 µM (active)
same,AC50,[7],4.5 µM (active)
same,AC50,[8],25 µM (active)
same,AC50,[4],13.2 µM (active)
same,AC50,[1],0.621 µM (active)
c1ccc(C(O[C@@H]2CCCN(CCc3ccc4c(c3)OCO4)C2)c2ccccc2)cc1,outcome,[5],inactive
same,outcome,[6],inactive
same,AC50,[3],2.6 µM (active)
same,AC50,[4],0.943 µM (active)
same,outcome,[9],inactive
same,AC50,[10],11.4 µM (active)
CCCCCCCCCCCCCCCCOS(=O)(=O)O,AC50,[2],12.5 µM (active)
same,AC50,[7],3.03 µM (active)
same,AC50,[1],1.64 µM (active)
CCOc1ccc2[nH]cc(C(=O)NCc3ccccc3)c(=O)c2n1,outcome,[1],inactive
OCCOCCOCCO,AC50,[2],0.108 µM (active)
same,outcome,[9],inactive
C[C@@H](Oc1ccc(CNC(=O)c2cccnc2Oc2ccc3c(c2)OCO3)c(F)c1)C(=O)O,AC50,[1],13.6 µM (active)
O=c1[nH]cnc2c1ncn2[C@H]1CC[C@@H](CO)O1,outcome,[10],inactive
CCCCCCCCCC,outcome,[3],inactive
same,outcome,[4],inactive
Cc1nccn1-c1ccc(Sc2cccc(C3(C(N)=O)CCOCC3)c2)cc1,AC50,[3],19.7 µM (active)
same,outcome,[8],inactive
same,AC50,[4],0.0243 µM (active)
same,outcome,[1],inactive
CCCCCCCCN(C)C,AC50,[3],1.88 µM (active)
CC[C@H](C)C(=O)O[C@H]1C[C@H](O)C=C2C=C[C@H](C)[C@H](CC[C@@H](O)C[C@@H](O)CC(=O)O)[C@H]21,AC50,[6],15.5 µM (active)
OC[C@H]1O[C@@H]2O[C@H]3[C@H](O)[C@@H](O)[C@@H](O[C@H]4[C@H](O)[C@@H](O)[C@@H](O[C@H]5[C@H](O)[C@@H](O)[C@@H](O[C@H]6[C@H](O)[C@@H](O)[C@@H](O[C@H]7[C@H](O)[C@@H](O)[C@@H](O[C@H]1[C@H](O)[C@H]2O)O[C@@H]7CO)O[C@@H]6CO)O[C@@H]5CO)O[C@@H]4CO)O[C@@H]3CO,outcome,[5],inactive
CC(C)CCCCCCOC(=O)C1CCCCC1C(=O)OCCCCCCC(C)C (centres undefined),outcome,[5],inactive
COc1cc(C(C)C)c2c(c1)S(=O)(=O)N(COc1cc(=O)n3cccc(OCCN4CCCCC4)c3n1)C2=O,AC50,[4],4.1 µM (active)
same,AC50,[1],6.25 µM (active)
Cc1ncc([C@@H](CCCCCCc2ccc3c(n2)NCCC3)CC(=O)O)cn1,AC50,[3],14.5 µM (active)
same,outcome,[1],inactive
NC(=O)NN=Cc1ccc([N+](=O)[O-])o1,outcome,[1],inactive
OCC(CO)(CO)CO,outcome,[2],inactive
CCn1nc(C)c2c1C(=O)NCC(c1ccc(O)cc1)=N2,outcome,[3],inactive
same,outcome,[8],inactive
same,outcome,[4],inactive
same,outcome,[1],inactive
same,outcome,[10],inactive
C[C@]12C=CC(=O)C=C1CC[C@H]1[C@@H]3C[C@@H](O)[C@](O)(C(=O)CO)[C@@]3(C)C[C@H](O)[C@@]12F,AC50,[6],0.0746 µM (active)
same,outcome,[2],inactive
OCc1ccccc1,outcome,[1],inactive
CCCCC(CC)C(=O)OCCOCCOCCOC(=O)C(CC)CCCC (centres undefined),outcome,[5],inactive
same,outcome,[3],inactive
c1ccc2c(c1)-c1cccc3c1c-2cc1ccccc13,outcome,[1],inactive
